Data: the supplement of paper PMC7724964

Assays:
Assay in all cases: phage ELISA signal ratio (GST-PRM binding over GST background); higher = stronger binding of peptide-phage to the PRM
[1] = molecular target: RANBP1 39-170 Ran_BP1 (domain begin residue: 39, domain end residue: 170), P43487
In short: (§1)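 An M13 phage library with randomized hexadecapeptides on the gene-8 major coat protein, each peptide lacking cysteine and flanked by glycine, was selected for five rounds against human peptide recognition domains fused to the C-terminus of glutathione S-transferase (GST) and expressed in 96-well plates. Approximately 48 clones from rounds 4 and 5 went to phage ELISA. The reported value is the ELISA signal on the GST-domain fusion over the signal on GST alone, and positive clones were sequenced.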

[2] = molecular target: RANBP2 2924-3050 Ran_BP1 (domain begin residue: 2924, domain end residue: 3050)
In short: as §1

[3] = molecular target: RANBP2 1184-1310 Ran_BP1 (domain begin residue: 1184, domain end residue: 1310)
In short: as §1

[4] = molecular target: T1, RARA 175-421 Hormone_recep (domain begin residue: 175, domain end residue: 421), P10276
T1 chain: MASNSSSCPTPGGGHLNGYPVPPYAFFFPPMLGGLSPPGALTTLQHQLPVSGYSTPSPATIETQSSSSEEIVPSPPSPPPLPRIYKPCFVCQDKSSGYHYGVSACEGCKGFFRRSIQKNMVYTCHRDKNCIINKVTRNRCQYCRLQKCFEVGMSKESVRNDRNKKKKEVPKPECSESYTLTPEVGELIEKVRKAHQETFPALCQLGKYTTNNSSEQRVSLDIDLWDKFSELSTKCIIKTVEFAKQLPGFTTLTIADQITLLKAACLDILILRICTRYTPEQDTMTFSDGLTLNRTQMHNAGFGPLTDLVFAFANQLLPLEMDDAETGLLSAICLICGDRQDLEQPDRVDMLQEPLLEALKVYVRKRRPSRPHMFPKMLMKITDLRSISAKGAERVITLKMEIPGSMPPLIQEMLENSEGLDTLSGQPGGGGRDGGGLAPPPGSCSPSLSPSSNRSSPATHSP
In short: as §1

[5] = molecular target: T2, RARG 183-417 Hormone_recep (domain begin residue: 183, domain end residue: 417), P13631
T2 chain: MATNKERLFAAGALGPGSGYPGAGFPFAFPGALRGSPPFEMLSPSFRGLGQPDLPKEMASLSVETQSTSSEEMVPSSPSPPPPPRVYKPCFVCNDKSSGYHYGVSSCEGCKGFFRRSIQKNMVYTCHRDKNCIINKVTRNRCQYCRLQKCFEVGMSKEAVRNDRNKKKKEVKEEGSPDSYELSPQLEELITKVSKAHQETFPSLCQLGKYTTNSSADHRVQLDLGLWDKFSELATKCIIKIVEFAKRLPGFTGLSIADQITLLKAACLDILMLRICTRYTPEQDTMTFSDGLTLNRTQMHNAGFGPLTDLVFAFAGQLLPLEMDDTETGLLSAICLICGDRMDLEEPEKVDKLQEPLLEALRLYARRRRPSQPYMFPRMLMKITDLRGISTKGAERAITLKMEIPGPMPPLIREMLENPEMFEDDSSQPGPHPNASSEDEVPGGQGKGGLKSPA
In short: as §1

Sequence of RANBP1 39-170 Ran_BP1 (domain begin residue: 39, domain end residue: 170), P43487 (P43487 whole entry, the tested form may be a part): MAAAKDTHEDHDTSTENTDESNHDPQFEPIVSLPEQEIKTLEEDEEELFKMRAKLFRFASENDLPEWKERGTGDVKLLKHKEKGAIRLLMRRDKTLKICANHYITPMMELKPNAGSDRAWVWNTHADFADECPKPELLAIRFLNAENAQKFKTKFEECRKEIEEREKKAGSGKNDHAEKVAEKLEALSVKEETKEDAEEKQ

## PQWWHNMPALPDDIIH
[1]
  phage ELISA signal ratio: 14.7

## EFDAMQAHWNVLHPEG
[2]
  phage ELISA signal ratio: 8.19

## DMEQWWMELPQVPMYA
[1]
  phage ELISA signal ratio: 23.1

## QEFWERYTIPMWVDSF
[1]
  phage ELISA signal ratio: 13.7

## PPLPPDKNDWHVEYMP
[1]
  phage ELISA signal ratio: 15.6

## QKVHPWDDWDSPFMWF
[3]
  phage ELISA signal ratio: 12.9

## WPEYMSWDDAYWMTML
[4]
  phage ELISA signal ratio: 4.17

## EWDWPSDHSWWEYIQH
[2]
  phage ELISA signal ratio: 8.48

## WADEWEAPFVWKMQEV
[3]
  phage ELISA signal ratio: 3.11

## TEIALPWPDRAERAYL
[1]
  phage ELISA signal ratio: 16.3

## QDWWETALPQEPWHVV
[2]
  phage ELISA signal ratio: 22.7

## QAVVPWQMPLPDWIVS
[1]
  phage ELISA signal ratio: 18.4

## GAWDWQLDQLLMQYLE
[4]
  phage ELISA signal ratio: 4.72

## FDVPLPLEHDWWTSWV
[2]
  phage ELISA signal ratio: 3.39

## SKMDEWPPEPWELMKL
[3]
  phage ELISA signal ratio: 4.23

## WMMTLPPDMPGEWQVV
[1]
  phage ELISA signal ratio: 11

## PYGPFKSFEYMDIQRT
[5]
  phage ELISA signal ratio: 26.7

## FDPLWMALPEDKVHEM
[2]
  phage ELISA signal ratio: 3.06

## RQSQLQMWIWDATQDE
[4]
  phage ELISA signal ratio: 3.71

## MGYWDYLPPVPGETWG
[1]
  phage ELISA signal ratio: 15.4

## WEWSPLPPDVETFSQI
[1]
  phage ELISA signal ratio: 15.9

## DEELWAAPFTWGPVLE
[3]
  phage ELISA signal ratio: 4.84

## NDEWDHPFTFNPGVPP
[3]
  phage ELISA signal ratio: 5.9

## IDSYEHHSTGMVPLPD
[1]
  phage ELISA signal ratio: 26.3

## QYMLMSLPEDDWATPH
[2]
  phage ELISA signal ratio: 4.31

## WGQMPLPVDMPETWNF
[1]
  phage ELISA signal ratio: 21

## WQSWDDWDRPMHPMEN
[3]
  phage ELISA signal ratio: 6.6

## LSTDFLQMEHFWNQQF
[2]
  phage ELISA signal ratio: 3.07

## SQIQRYIDEAMTHQST
[4]
  phage ELISA signal ratio: 13.4
